PostGolgi ctrl – growth of the yeast control strain, post-Golgi counter-screen | inhibition, % at 10 µM | efflux-deficient yeast background strain, growth absorbance A615, 16 h | hit rate 5% among 98,000
CYP2C9 inh – inhibitors of human CYP2C9. CYP2C9 Supersomes, luciferin-H conversion, luminescence. inhibition, % at 5 µM. AID 777. hit rate 20% among 96,000;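 active = blocking of liver enzyme CYP2C9 beyond about 50% at 5 µM, limit read from the data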
Target sequence (P11712 whole entry, looked up): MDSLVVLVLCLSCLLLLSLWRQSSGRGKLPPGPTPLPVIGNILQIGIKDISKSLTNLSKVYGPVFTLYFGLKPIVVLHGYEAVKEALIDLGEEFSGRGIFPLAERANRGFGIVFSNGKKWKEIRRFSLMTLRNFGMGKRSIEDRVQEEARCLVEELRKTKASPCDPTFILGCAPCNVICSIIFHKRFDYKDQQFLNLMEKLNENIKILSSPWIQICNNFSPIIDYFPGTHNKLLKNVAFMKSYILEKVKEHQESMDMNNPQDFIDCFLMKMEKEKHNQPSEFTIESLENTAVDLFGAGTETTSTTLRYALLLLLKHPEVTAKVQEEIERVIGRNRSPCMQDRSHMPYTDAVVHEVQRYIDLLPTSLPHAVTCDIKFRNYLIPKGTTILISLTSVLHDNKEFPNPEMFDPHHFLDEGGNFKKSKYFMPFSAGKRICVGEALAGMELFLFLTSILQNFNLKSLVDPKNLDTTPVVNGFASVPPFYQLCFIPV
CYP2C19 inhib – inhibitors of human CYP2C19. CYP2C19 Supersomes, luciferin-H EGE luminescence, 30 min. inhibition, % at 5 µM. hit rate 21% among 96,000. AID 778;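 active = CYP2C19 inhibition above a set limit at 5 µM in the primary screen, cut at about 50% in these data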;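 note: plate controls were negative control wells for no effect and 2.5 mM tranylcypromine positive control for full effect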
CYP2C19 activ – cytochrome P450 2C19 (human) activation; AID 1025; recombinant CYP2C19, luciferin-H EGE luminescence; hits give high values; 0 = fully inhibited enzyme, 1 = untreated enzyme; 96,000 tested, under 10 active; activation factor at 5 µM;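 active = activation factor of at least 2 at 5 µM in the primary screen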;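 note: 0 = wells with 2.5 mM tranylcypromine and 1 = vehicle-only wells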
CYP2C9 activ – activators of human CYP2C9. P11712. recombinant CYP2C9, luciferin-H conversion, luminescence; hits give high values; factor 1 = untreated enzyme, 0 = blocked. activation factor at 5 µM. hit rate 1.4% among 96,000;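 active = activation factor of 2 or more for CYP2C9 at a 5 µM dose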;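 note: 0 = sulfaphenazole-blocked wells and 1 = vehicle-only wells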
PostGolgi yeast – growth inhibition of a yeast mutant, post-Golgi transport screen; post-Golgi transport phenotypic cell assay; inhibition, % at 10 µM; hit rate 0.9% among 98,000;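 note: yeast cells grown in 1536-well plates; yeast grown about 18 h at 30C before absorbance read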
* = called active by the depositor; / = no result shown. The list is not random: actives were taken first. Their share in the collection is about 32%. Cut-off read from the data, not from the text of the source, unless noted: active = inhibition above about 30%; inactive = the rest.

SMILES	PostGolgi ctrl	CYP2C9 inh	CYP2C19 inhib	CYP2C19 activ	CYP2C9 activ	PostGolgi yeast
O=C(OCC(=O)N1CCc2ccccc21)c1ccc(Cl)nc1	17	7	17	0.8	0.9	11
CCn1cc(C(=O)OCC(=O)OC2CC(C)CCC2C(C)C)c(=O)c2ccc(C)nc21 (centres undefined)	15	49	75*	0.3	0.5	-8
Cc1cccc(CS(=O)(=O)c2nnc([C@H](Cc3ccccc3)NC(=O)OC(C)(C)C)o2)c1	30	56*	36	0.6	0.4	27
Cc1ccc(C)c(-n2c(Cc3cc(=O)[nH]c(=O)[nH]3)nnc2SC(C)C)c1	1	2	-2	1	1	-15
COc1ccc2nc(C)cc(SCC(=O)N/N=C/c3cccc4ccccc34)c2c1	0	54*	1	1	0.5	0
CCC1(C)N=C(c2ccc3c(c2)OCO3)CC(c2ccccc2O)N1 (centres undefined)	5	74*	59*	0.4	0.3	-11
COC(=O)c1cc(NC(=O)Nc2ccccc2OC)cc(C(=O)OC)c1	1	18	14	0.9	0.8	-8
CC(Sc1nc(NCc2ccccc2)nc(N(C)C)n1)C(=O)Nc1ccccc1 (centres undefined)	16	81*	58*	0.4	0.2	-9
c1ccc(COc2ccc(OCCOCCn3cncn3)cc2)cc1	-2	30	31	0.7	0.7	-10
COc1ccc(N=c2oc3c(OC)cccc3cc2C(=O)NCc2ccco2)cc1OC	5	72*	50*	0.5	0.3	-6
O=C(CSc1nnc(SCc2cccc3ccccc23)s1)c1ccc2c(c1)OCO2	10	63*	52*	0.5	0.4	-2
CC(=O)c1c(NCCc2ccccc2)cc(C)oc1=O	6	33	57*	0.4	0.7	-4
COC(=O)CCC(=O)NNC(=O)CCCOc1ccc(Cl)cc1Cl	7	1	11	0.9	1	2
COc1ccc(-n2c(SCc3nnc(-c4ccccc4)o3)nnc2-c2ccccc2)cc1	17	47	54*	0.5	0.5	6
CCOC(=O)C1=C(CSc2nc(C)cc(C)c2C#N)OC(N)=C(C#N)C1c1cccs1 (centres undefined)	13	42	86*	0.1	0.6	1
CCS(=O)(=O)N1CCCC(C(=O)NCCCOC(C)C)C1 (centres undefined)	-1	-16	12	0.9	1.2	1
N#Cc1c(NC(=O)COC(=O)C2CC3C=CC2C3)oc(-c2ccccc2)c1-c1ccccc1 (centres undefined)	15	71*	13	0.9	0.3	7
COc1cc(C2Nc3ccc4ncccc4c3C3=C2C(=O)CCC3)ccc1O (centres undefined)	9	66*	91*	0.1	0.3	1
CCC(Sc1nc(N)cc(=O)[nH]1)C(=O)NC(C(=O)OC)c1ccccc1 (centres undefined)	-1	-3	0	1	1	-4
Cc1ccc2c(c1)c1ncnc(N3CCC4(CC3)OCCO4)c1n2C	19	62*	12	0.9	0.4	-2
CC(C)(C)NS(=O)(=O)c1cnc(Cl)c(Cl)c1	2	-1	90*	0.1	1	3
COCC(=O)NC1CCN(C(=O)Nc2ccc(Br)cc2)CC1	8	-12	-4	1	1.1	-4
Cc1ccc(-c2cc(C(=O)NCc3ccccn3)c3ccccc3n2)cc1C	8	59*	33	0.7	0.4	7
O=C(O)CCCCCNC(=O)c1ccccc1Br	2	16	28	0.7	0.8	-2
Cc1cc2c(C)c(C)c(=O)[nH]c2cc1N	0	0	5	0.9	1	6
SMILES	PostGolgi ctrl	CYP2C9 inh	CYP2C19 inhib	CYP2C19 activ	CYP2C9 activ	PostGolgi yeast
CC(=O)c1cc(C)ccc1OC(=O)c1cccc2nc(C)oc12	9	61*	57*	0.4	0.4	0
O=C(Cn1cc(C(=O)c2ccco2)c2ccccc21)NCc1ccco1	3	37	24	0.8	0.6	-5
COC(=O)C1=CNC=C(C(=O)OC)C1c1ccc(C(=O)OC)cc1	11	95*	99*	0	0	4
O=C(/C=C/c1ccc(Cl)cc1)NCCN1CCOCC1	11	11	6	0.9	0.9	3
O=C(NCCc1ccccc1)C1CCCN(C(=O)NC2CCCCC2)C1 (centres undefined)	8	4	-12	1.1	1	7
O=C(NCc1ccco1)Nc1ccc(Br)cc1Cl	13	53*	47	0.5	0.5	-13
c1ccc(CCn2c3ccccc3c3nnc(SCc4ccc5nonc5c4)nc32)cc1	10	46	21	0.8	0.5	22
O=C(CSc1nc2ccc(Cl)cc2o1)NCc1ccc2c(c1)OCO2	15	61*	23	0.8	0.4	7
COc1ccc(C(C(=O)Nc2ccc(C(C)C)cc2)N(C)C(=O)CNC(C)=O)cc1 (centres undefined)	17	33	24	0.8	0.7	14
Cc1ccc2nc(/C(C#N)=C/c3cn[nH]c3-c3ccc(F)cc3)[nH]c2c1	10	42	37	0.6	0.6	-3
Nc1nnc(SCC(=O)Nc2ccccc2N2CCOCC2)s1	-1	16	20	0.8	0.8	2
COc1ccc(N2CC(C(=O)NCCCN3CCOCC3)CC2=O)cc1 (centres undefined)	-2	13	1	1	0.9	5
COc1ccc(N2C(=O)CCC(C(=O)Nc3cccc(C)n3)C2c2ccc(OC)c(OC)c2)cc1 (centres undefined)	14	-3	14	0.9	1	4
Cc1ccc(S(=O)(=O)NCCNc2ccc([N+](=O)[O-])cc2C(F)(F)F)cc1	40*	77*	49	0.5	0.2	-1
Cc1ccc2nc(/C(C#N)=C\c3ccc(N4CCCCC4)c([N+](=O)[O-])c3)[nH]c2c1	4	59*	56*	0.4	0.4	4
O=C(NCCSCc1ccco1)Nc1ccccc1	-2	25	79*	0.2	0.7	-1
CS(=O)(=O)N1CCC(C(=O)Nc2ccc(Br)cc2F)CC1	9	-8	-1	1	1.1	-3
CCOC(=O)C1=C(C)NC2=C(C(=O)CCC2)C1c1coc2ccccc2c1=O (centres undefined)	26	68*	65*	0.4	0.3	18
COc1cccc(C(=O)/C=C/Nc2ccc(S(=O)(=O)Nc3cccc(C(C)=O)c3)cc2)c1	42*	78*	34	0.7	0.2	4
COC(=O)c1ccc(-n2c(C)ccc2-c2ccccc2)cc1	10	86*	86*	0.1	0.1	15
O=C(CSc1nnc(CNC(=O)c2cccs2)o1)Nc1cccc(C(F)(F)F)c1	10	22	25	0.8	0.8	-7
N#Cc1c(C#N)c(-c2ccccc2)n(-c2ccccc2)c1N	10	8	-7	1.1	0.9	-9
CCOC(=O)Cn1c(=O)oc2cc(S(=O)(=O)Nc3ccc(F)cc3)ccc21	-5	58*	38	0.6	0.4	-3
CC(C)C(NS(=O)(=O)c1ccc2c(c1)OCCO2)C(=O)NCCc1ccccn1 (centres undefined)	1	8	32	0.7	0.9	0

Bioassay records (PubChem BioAssay)
